The record followed here is ChEMBL document CHEMBL1961873, “Compounds: GSK PKIS; Assays: Nanosyn kinase panel” (2012).

In assay [1] the target is Tyrosine-protein kinase Fer (Homo sapiens) (UniProt P16591). To be noted: at 1 µM.
Assay [2] addresses Tyrosine-protein kinase Fes/Fps (Homo sapiens) (UniProt P07332). To be noted: at 0.1 µM.
Assay [3] has the same target. The settings on record: at 1 µM.
The target of assay [4] is Fibroblast growth factor receptor 1 (Homo sapiens) (UniProt P11362). To be noted: at 0.1 µM.
Assay [5] has the same target. The settings on record: at 1 µM.
For assay [6], the target named is Fibroblast growth factor receptor 2 (Homo sapiens) (UniProt P21802). To be noted: at 0.1 µM.
Fibroblast growth factor receptor 2 (Homo sapiens), sequence (P21802 22-821 limits assumed): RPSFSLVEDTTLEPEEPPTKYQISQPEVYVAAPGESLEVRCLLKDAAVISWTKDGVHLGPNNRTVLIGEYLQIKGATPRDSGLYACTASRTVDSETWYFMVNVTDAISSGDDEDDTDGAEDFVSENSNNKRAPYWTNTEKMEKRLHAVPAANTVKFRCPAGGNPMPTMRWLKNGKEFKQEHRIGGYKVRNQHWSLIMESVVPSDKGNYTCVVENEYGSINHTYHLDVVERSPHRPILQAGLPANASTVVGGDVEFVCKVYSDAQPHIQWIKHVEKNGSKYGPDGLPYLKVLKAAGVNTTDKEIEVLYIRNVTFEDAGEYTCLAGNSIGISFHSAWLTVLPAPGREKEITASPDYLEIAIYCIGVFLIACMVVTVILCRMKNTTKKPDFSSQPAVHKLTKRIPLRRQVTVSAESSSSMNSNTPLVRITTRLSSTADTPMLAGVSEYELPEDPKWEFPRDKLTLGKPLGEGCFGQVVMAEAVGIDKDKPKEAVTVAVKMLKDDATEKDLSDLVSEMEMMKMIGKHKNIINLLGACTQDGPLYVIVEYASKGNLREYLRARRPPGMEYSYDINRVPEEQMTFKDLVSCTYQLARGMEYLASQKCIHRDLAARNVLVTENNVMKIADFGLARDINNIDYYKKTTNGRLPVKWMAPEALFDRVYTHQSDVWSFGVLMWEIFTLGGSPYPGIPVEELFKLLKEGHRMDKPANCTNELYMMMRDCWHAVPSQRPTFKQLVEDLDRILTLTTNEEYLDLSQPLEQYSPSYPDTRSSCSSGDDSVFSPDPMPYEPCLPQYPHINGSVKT
The target is the same in assay [7]. The settings on record: at 1 µM.
Assay [8] has as its target Fibroblast growth factor receptor 3 (Homo sapiens) (UniProt P22607). The settings on record: at 0.1 µM.
For assay [9] the target is unchanged. To be noted: at 1 µM.
Assay [10] deals with Fibroblast growth factor receptor 4 (Homo sapiens) (UniProt P22455). The settings on record: at 0.1 µM.
For assay [11] the target is unchanged. The settings on record: at 1 µM.
For assay [12], the target named is Tyrosine-protein kinase Fgr (Homo sapiens) (UniProt P09769). The settings on record: at 0.1 µM.
Tyrosine-protein kinase Fgr (Homo sapiens), sequence (P09769 2-529 limits assumed): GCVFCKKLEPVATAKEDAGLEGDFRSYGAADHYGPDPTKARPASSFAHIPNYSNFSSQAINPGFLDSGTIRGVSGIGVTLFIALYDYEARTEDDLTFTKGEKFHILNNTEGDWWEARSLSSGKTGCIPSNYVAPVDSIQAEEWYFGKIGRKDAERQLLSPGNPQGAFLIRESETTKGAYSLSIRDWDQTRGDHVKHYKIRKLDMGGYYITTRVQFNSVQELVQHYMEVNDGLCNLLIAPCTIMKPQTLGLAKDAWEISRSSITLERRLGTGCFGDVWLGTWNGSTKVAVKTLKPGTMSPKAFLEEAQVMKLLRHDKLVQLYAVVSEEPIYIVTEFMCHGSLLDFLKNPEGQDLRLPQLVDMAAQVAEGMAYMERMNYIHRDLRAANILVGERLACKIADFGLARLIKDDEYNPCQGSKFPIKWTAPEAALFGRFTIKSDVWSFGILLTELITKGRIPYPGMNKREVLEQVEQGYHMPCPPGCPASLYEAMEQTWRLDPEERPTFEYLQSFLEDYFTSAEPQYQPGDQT
For assay [13] the target is unchanged. To be noted: at 1 µM.
Assay [14] concerns the target Vascular endothelial growth factor receptor 1 (Homo sapiens) (UniProt P17948). To be noted: at 0.1 µM.
Assay [15] shares this target. To be noted: at 1 µM.
The target of assay [16] is Receptor-type tyrosine-protein kinase FLT3 (Homo sapiens) (UniProt P36888). The settings on record: at 0.1 µM.
Assay [17] has the same target. The settings on record: at 1 µM.
Assay [18] deals with T1, Receptor-type tyrosine-protein kinase FLT3 (Homo sapiens), P36888 [D835Y].
T1 sequence (whole entry): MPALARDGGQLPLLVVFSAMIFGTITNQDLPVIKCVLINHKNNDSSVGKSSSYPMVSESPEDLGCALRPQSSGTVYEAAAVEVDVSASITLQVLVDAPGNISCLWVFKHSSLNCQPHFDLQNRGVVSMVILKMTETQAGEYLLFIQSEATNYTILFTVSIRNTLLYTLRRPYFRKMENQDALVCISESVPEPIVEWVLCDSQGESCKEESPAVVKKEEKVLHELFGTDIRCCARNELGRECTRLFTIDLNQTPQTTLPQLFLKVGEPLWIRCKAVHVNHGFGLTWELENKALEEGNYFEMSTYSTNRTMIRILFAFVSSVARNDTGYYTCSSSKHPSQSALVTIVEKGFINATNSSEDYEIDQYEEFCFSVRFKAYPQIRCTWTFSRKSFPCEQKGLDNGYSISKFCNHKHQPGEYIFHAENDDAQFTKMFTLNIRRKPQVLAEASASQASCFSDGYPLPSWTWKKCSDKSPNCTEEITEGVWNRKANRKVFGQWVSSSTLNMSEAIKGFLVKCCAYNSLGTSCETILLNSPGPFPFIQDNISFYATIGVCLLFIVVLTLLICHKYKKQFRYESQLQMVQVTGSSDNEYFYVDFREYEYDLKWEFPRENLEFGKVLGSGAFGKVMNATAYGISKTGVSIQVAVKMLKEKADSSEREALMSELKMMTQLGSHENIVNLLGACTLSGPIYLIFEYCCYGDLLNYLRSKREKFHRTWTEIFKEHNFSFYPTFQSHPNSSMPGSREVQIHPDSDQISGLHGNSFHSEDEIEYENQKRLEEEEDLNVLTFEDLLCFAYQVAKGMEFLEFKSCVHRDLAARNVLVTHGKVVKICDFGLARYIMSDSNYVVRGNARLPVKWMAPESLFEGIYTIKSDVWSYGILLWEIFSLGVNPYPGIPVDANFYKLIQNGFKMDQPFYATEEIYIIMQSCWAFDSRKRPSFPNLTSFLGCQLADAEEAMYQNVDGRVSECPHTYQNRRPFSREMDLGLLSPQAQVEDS
The settings on record: at 0.1 µM.

For assay [19], the target named is Non-receptor tyrosine-protein kinase TYK2 (Homo sapiens) (UniProt P29597). The settings on record: at 1 µM.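 Note: values are mean percent inhibition of TYK2 kinase.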
Non-receptor tyrosine-protein kinase TYK2 (Homo sapiens), sequence (P29597 whole entry): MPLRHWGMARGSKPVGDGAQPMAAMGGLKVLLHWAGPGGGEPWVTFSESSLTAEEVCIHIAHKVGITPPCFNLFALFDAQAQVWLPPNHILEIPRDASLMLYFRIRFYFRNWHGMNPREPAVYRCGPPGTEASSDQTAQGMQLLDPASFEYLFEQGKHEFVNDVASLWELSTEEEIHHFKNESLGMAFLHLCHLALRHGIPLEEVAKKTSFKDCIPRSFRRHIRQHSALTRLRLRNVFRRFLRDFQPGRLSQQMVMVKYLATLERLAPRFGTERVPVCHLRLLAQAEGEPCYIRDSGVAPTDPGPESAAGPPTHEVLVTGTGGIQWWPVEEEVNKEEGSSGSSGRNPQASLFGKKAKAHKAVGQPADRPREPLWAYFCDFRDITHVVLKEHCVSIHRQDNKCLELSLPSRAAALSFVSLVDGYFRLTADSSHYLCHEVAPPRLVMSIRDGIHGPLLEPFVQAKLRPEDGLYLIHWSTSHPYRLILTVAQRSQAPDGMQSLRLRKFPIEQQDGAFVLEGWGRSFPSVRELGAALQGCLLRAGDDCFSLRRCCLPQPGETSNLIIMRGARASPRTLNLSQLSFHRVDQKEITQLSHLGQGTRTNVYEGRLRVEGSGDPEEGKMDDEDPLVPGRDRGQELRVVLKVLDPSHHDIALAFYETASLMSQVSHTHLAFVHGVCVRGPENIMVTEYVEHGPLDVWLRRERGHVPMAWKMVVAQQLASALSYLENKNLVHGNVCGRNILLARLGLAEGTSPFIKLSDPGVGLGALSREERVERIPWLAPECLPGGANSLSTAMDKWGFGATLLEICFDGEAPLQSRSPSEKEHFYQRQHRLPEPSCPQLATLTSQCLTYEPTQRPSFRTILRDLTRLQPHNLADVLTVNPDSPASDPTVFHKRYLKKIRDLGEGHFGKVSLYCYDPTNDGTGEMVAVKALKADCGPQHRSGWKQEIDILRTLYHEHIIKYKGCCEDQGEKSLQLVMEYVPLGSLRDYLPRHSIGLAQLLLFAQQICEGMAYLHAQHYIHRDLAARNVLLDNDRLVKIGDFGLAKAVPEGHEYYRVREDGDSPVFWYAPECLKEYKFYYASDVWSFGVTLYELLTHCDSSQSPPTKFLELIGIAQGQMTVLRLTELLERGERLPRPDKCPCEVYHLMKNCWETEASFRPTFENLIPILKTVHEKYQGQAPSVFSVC
Assay [20] addresses T2, Tyrosine-protein kinase receptor TYRO3 (Homo sapiens) (UniProt Q06418).
T2 sequence (whole entry): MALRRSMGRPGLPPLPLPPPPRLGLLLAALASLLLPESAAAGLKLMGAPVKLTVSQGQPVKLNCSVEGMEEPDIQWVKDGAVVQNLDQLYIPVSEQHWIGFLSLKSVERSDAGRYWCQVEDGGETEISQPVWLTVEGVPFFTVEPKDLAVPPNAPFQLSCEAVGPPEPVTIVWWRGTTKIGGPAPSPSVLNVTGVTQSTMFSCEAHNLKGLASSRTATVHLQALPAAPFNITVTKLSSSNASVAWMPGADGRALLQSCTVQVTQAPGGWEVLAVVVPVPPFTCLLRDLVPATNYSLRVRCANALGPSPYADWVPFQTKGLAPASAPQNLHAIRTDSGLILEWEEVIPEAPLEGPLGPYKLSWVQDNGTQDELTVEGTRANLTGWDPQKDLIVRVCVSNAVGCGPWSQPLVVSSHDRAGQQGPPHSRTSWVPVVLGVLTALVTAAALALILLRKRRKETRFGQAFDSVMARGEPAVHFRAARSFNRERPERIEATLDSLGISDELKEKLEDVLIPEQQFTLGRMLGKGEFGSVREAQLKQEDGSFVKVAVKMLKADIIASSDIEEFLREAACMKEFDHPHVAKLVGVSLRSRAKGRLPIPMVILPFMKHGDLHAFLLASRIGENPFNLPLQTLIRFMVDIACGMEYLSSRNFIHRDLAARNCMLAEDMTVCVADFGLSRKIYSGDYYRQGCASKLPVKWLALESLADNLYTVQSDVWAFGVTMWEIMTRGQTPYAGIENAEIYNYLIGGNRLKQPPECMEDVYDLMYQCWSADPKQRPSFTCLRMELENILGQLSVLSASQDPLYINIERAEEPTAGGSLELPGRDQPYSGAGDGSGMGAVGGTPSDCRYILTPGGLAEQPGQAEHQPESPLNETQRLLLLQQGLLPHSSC
To be noted: at 0.1 µM.

Broadly, the inhibition is the change of the read-out against control, counted positive when it falls.

Tyrosine-protein kinase Fes/Fps (Homo sapiens), sequence (P07332 whole entry): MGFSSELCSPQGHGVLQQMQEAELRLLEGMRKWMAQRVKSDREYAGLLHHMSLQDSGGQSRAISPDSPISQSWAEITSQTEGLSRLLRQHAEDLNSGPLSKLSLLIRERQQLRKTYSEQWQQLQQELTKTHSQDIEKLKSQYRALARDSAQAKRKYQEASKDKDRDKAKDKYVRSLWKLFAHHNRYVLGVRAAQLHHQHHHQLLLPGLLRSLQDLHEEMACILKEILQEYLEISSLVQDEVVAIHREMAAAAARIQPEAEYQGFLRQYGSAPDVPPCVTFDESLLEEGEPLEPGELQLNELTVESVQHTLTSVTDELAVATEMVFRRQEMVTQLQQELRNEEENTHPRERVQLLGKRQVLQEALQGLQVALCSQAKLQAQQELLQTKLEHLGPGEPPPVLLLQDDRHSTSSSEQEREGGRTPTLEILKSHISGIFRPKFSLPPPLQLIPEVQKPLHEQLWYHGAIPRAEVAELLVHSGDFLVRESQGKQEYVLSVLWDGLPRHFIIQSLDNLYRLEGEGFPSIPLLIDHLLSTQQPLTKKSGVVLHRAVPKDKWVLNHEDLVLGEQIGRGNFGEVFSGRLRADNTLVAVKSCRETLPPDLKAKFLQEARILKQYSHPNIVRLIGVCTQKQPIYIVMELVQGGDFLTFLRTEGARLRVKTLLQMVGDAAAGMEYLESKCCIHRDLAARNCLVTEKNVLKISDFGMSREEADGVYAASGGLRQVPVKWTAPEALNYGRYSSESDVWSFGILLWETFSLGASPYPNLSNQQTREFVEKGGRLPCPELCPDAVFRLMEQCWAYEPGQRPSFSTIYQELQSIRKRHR
Fibroblast growth factor receptor 3 (Homo sapiens), sequence (P22607 23-806 limits assumed): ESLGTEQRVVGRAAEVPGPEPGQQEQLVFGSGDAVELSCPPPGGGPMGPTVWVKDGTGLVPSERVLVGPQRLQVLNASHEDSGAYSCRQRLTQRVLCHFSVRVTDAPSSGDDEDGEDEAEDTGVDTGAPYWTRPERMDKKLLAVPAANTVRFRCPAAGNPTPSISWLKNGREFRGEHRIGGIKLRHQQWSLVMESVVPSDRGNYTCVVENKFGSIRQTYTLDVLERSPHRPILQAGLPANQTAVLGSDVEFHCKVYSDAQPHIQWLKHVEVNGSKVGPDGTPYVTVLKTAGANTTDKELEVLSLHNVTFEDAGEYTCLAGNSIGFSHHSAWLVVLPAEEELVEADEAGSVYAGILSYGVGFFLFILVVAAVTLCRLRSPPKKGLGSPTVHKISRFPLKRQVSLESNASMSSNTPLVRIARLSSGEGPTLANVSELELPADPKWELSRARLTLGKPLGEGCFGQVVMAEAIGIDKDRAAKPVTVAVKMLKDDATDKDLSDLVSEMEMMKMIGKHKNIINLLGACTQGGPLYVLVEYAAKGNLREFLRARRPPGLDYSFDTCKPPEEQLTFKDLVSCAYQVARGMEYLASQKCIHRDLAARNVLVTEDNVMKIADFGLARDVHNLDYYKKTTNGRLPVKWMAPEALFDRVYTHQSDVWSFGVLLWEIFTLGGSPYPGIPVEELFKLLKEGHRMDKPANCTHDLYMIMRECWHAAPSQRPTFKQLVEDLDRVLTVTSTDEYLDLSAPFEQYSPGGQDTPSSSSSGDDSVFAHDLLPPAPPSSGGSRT
Tyrosine-protein kinase Fer (Homo sapiens), sequence (P16591 whole entry, looked up): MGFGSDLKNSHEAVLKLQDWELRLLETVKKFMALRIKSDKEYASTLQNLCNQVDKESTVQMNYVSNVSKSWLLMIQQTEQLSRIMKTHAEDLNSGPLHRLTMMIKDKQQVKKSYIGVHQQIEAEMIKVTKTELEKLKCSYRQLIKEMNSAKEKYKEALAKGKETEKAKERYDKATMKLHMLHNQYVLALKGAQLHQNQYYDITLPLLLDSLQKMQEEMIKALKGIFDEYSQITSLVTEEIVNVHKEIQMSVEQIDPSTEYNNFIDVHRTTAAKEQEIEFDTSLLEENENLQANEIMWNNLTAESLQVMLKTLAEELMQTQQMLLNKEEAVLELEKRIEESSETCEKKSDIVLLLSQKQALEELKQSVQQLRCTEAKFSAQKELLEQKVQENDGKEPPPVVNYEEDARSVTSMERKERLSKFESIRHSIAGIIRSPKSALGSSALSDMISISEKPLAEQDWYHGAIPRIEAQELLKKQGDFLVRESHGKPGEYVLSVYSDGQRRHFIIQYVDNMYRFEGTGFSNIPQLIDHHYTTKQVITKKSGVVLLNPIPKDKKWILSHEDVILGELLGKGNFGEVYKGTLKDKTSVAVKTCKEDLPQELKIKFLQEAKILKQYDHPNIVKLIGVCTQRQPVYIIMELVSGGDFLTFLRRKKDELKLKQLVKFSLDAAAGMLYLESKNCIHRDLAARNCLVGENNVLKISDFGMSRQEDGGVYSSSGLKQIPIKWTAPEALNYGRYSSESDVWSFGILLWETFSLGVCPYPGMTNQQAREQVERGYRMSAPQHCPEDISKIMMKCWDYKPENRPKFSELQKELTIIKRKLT

For `NC(=O)c1ccc(-c2nc(-c3ccccn3)c(-c3ccc4c(c3)OCO4)[nH]2)cc1`, the inhibition is 6.64% in assay [1]; 1.52% in assay [2]; 2.16% in assay [3]; -0.93% in [4]; 2.26% in [5]; 0.95% in assay [6]. In addition, the inhibition in assay [7] was 1.31%; in assay [8], 2.79%; in assay [9], 1.9%; in assay [10] it was 4.19%; in [11], -0.14%; in [12], 3.69%. In addition, the inhibition in [13] was 5.27%; in assay [14] it was -0.48%; in assay [15], -1%; in assay [16] it was 1.89%; in assay [17], 2.37%; in assay [18], 1.11%. For the same compound, the inhibition in [19] is -0.31%; in assay [20], 2.08%.

In the case of `CCn1c(-c2nonc2N)nc2c(N3CCCC3)nccc21`, the inhibition is 2.34% in [1]; -2.72% in [2]; -3.78% in assay [3]; -3.71% in assay [4]; -1.9% in assay [5]; -4% in [6]. For the same compound, the inhibition in assay [7] is -1.03%; in assay [8], 0.34%; in assay [9] it was -0.31%; in [10], 3.05%; in assay [11], -0.48%; in [12], -0.82%. In addition, the inhibition was -0.02% in assay [13]; -0.79% in assay [14]; -0.61% in assay [15]; -0.78% in assay [16]; -2% in [17]; -4.93% in assay [18]. Besides, the inhibition in [19] was 4.26%; in [20], -1.31%.

On to `COc1cc2ncn(-c3cc(O[C@H](C)c4ccccc4Cl)c(C(N)=O)s3)c2cc1OC`, for which the inhibition in assay [1] worked out at 16.7%; in assay [2] it was 3.81%; in assay [3] it was 5.11%; in [4], 4.42%; in assay [5] it was 29.4%; in assay [6], 12.3%. Besides, the inhibition in [7] is 44.9%; in [8] it was 9.47%; in [10], 3.73%; in assay [11], 8.7%; in assay [12], 8.54%; in assay [13], 17.3%. Further, the inhibition in [14] was 4.8%; in assay [15] it was 26.2%; in assay [16], 6.07%; in assay [17], 24.8%; in assay [18] it was 5.85%; in [19], -0.12%. Besides, the inhibition in assay [20] is 7.57%.

In the case of `Cn1cc(C=C2C(=O)Nc3cccnc32)c2ccccc21`, the inhibition stood at 20.8% in assay [1]; 1.69% in assay [2]; 2.19% in [3]; 6.57% in assay [4]; 17.3% in [5]; 9.78% in [6]. The inhibition in assay [7] came out at 42.2%; in assay [8], 11.2%; in assay [9] it was 47.8%; in assay [10] it was 2.46%; in assay [11], 14.1%; in [12], 7.5%. Moreover, the inhibition is 44% in [13]; 1.42% in assay [14]; 13.1% in [15]; 20.3% in assay [16]; 66.2% in assay [17]; 32.7% in assay [18]. Further, the inhibition stood at 0.73% in [19] and 2.36% in [20].

As to `NC(=O)c1cccc(Nc2nccc(Nc3cccc4[nH]ncc34)n2)c1`, the inhibition is 21.9% in assay [1]; -2.33% in [2]; 10.9% in assay [3]; -5.24% in assay [4]; 9.11% in [5]; -1.94% in [6]. The inhibition in assay [7] was 13.1%; in assay [8], -3.38%; in [9] it was 4.68%; in [10] it was 1.28%; in assay [11], 6.94%; in assay [12], 53.6%. Also, the inhibition is 76.7% in assay [13]; 2.24% in assay [14]; 29.2% in assay [15]; 6.63% in assay [16]; 48% in assay [17]; 10.4% in [18]. Also, the figures for the inhibition in assay [19] and in [20] were 39.1% and 9.98%, respectively.

For `NS(=O)(=O)c1ccc(N/N=C2\C(=O)Nc3ccc(C(=O)NCCc4c[nH]cn4)cc32)cc1`, the inhibition amounted to 5.34% in assay [2]; 8.37% in assay [3]; 3.36% in assay [4]; 12.1% in [5]; 7.55% in assay [6]; 11.5% in assay [7]. Also, the inhibition in assay [8] was 6.41%; in assay [9], 7.55%; in assay [10] it was 4.66%; in [11] it was 2.39%; in assay [12], 4.54%; in assay [13], 19.1%. Moreover, the inhibition in assay [14] was determined as 2.21%; in assay [15] it was 10.7%; in assay [16], 7.03%; in assay [17], 23.4%; in assay [18], 8.84%; in [19], 0.3%. Besides, the inhibition in assay [20] was determined as 5.07%.

Turning to `O=C1NC(=O)C(N2CCc3ccccc32)=C1c1ccc(Cl)cc1`, the inhibition in assay [1] is 6.71%; in assay [2], 4.08%; in assay [3] it was 7.35%; in assay [4] it was 5.27%; in [5], 13%; in [6], 6.84%. Further, the inhibition in assay [7] was 14%; in assay [8], 8.07%; in assay [9], 11.6%; in assay [10] it was -1.04%; in [11], 1.44%; in [12], 2.39%. In addition, the inhibition is 8.07% in [13]; 1.82% in assay [14]; 5.14% in [15]; 2.06% in assay [16]; 5.05% in assay [17]; -2.14% in assay [18]. For the same compound, the inhibition in assay [19] is -4.27%; in assay [20], 3.4%.

For the compound `Cc1cc(O)cc(C)c1/C=C/c1cncc(-c2nn[nH]n2)c1`, the inhibition in assay [1] worked out at 11.9%; in assay [2], 2.28%; in assay [3] it was 3.8%; in [4], 2.34%; in [5] it was 3.83%; in [6], 1.54%. Besides, the inhibition in [7] is 13.3%; in assay [8] it was 3.74%; in assay [9] it was 2.92%; in [10] it was -9.13%; in assay [11], 0.95%; in assay [12], 9.4%. Moreover, the inhibition was 51.5% in assay [13]; 3.27% in assay [14]; 5.69% in assay [15]; 2.5% in assay [16]; 4.37% in assay [17]; -2.23% in assay [18]. The results for the inhibition in assay [19] and in [20] were -2.7% and 3.72%, respectively.
